# From PubChem BioAssay
# In the library only some 4.2% were active in any assay of this set; here they are far more common.
# hcDAF-12 act – activators of H. contortus DAF-12 nuclear receptor; HEK293 hcDAF-12 lit1-tk-luc reporter, luminescence; 0% DMSO, 100% Δ7-dafachronic acid; activation, % at 6.8 µM; 370,000 tested, 1.4% active; AID 652067;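 active = activation above the mean of all tested compounds plus 3 SD, cut at about 5.5% in these data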
# hgDAF12 agonist – hgDAF-12 agonism, primary luciferase screen | AID 687014 | 370,000 tested, 1.8% active | activation, % at 6.8 µM | HEK293 GAL4-hgDAF12 UAS-luciferase reporter, agonist luminescence; normalized to butyrate control;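 active = activation above a cutoff set at the mean of all screened compounds plus 3 SD, cut at about 10% in these data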
# DAX1 inh – blocks DAX1 repression of SF-1 activated StAR promoter; HEK293T StAR-luciferase reporter, SF-1/DAX-1 repression relief; inhibition, % at 6.8 µM; 370,000 tested, 1.1% active; AID 652010;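 active = inhibition above the mean over all tested compounds plus 3 SD, cut at about 3.6% in these data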;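 also: higher inhibition means more luminescence from relief of DAX-1 repression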
# Wnt act – activators of Wnt/beta-catenin signaling; 300,000 tested, 1.2% active; AID 743398; Wnt/beta-catenin reporter cell assay, activator, plate reader; activation, % at 9.35 µM; in the data active = activation above about 30%, passing the limit was not always enough; inconclusive = no clear call, values can overlap the other calls
# esBAF inh – inhibitors of esBAF chromatin remodeling in mouse ES cells. AID 602393. 350,000 tested, 2% active. reporter increase, % at 12.5 µM. Bmi1-luciferase knock-in reporter, 24 h; 100% = twice the neutral-well signal; in the data active = activation above about 40%; inconclusive = no clear call, values can overlap the other calls;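 also: a rise in the Bmi1 reporter signal indicates esBAF inhibition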
# ssDAF-12 act – activators of S. stercoralis DAF-12 nuclear receptor; AID 652126; activation, % at 6.8 µM; 370,000 tested, 1% active; HEK293 ssDAF-12/GRIP1 lit1-tk-luc reporter, luminescence; % of 3 µM dafachronic acid response;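 active = activation above the mean over all tested compounds plus 3 SD, cut at about 0.9% in these data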
# Hits are given with their value; 0 = inactive; ? = inconclusive; - = no result given.
SMILES,hcDAF-12 act,hgDAF12 agonist,DAX1 inh,Wnt act,esBAF inh,ssDAF-12 act
c1ccc(CSc2ccc(-c3cccs3)nn2)nc1,0,12,3.8,0,-,0
CSc1nnc(N2C(=O)C(O)=C(C(=O)c3ccco3)C2c2cccc(Cl)c2)s1 (stereo not given),0,0,0,0,0,0
COc1cc(C(=O)Nc2ccc(N(C)C)cc2)cc(OC)c1OC,0,0,0,-,71,0
O=C(NCCc1ccccc1)c1ccccc1C(=O)NCCc1ccccc1,0,0,0,0,0,0
C=CCc1ccc(OCc2ccc(C(=O)O)o2)c(OC)c1,6.0,0,0,0,-,0
CC(=O)Nc1ccc2nc(-c3ccccn3)[nH]c2c1,0,0,0,36,0,0
O=C(Nc1ccc2c(c1)OCCO2)c1cc2sccc2n1Cc1ccc(F)cc1,0,0,0,0,0,0
CCN(CC)c1ccc(N=C2C=CC(=O)C=C2NC(C)=O)cc1,0,0,3.9,0,0,0
CC(=O)c1ccc(C)cc1OC(=O)c1cccc(F)c1,0,0,0,0,0,0
CC(=O)N(C(C)=O)S(=O)(=O)c1ccc(N=NN2CCCCC2)cc1,0,0,0,0,-,0
O=C1CCCC/C1=C\Nc1ccc(Cl)cn1,0,0,0,-,44.2,0
Sc1ccccc1N=Cc1cccs1,0,0,0,0,0,0
COc1ccccc1NC(=O)CSc1nnc(-c2ccccc2)o1,0,10.7,5.4,0,0,0
Cc1ccc(S(=O)(=O)CCC(=O)Nc2nnc(-c3cccs3)o2)cc1,0,0,0,0,0,0
O=C1C2C3CCC(O3)C2C(=O)N1c1cccc(O)c1 (stereo not given),0,0,0,0,0,0.9
COc1ccccc1C(=O)N(C)c1nnc(-c2ccccc2)s1,0,0,0,40,49,0
Nn1c(SCc2c(F)cccc2F)nnc1-c1ccccn1,0,0,0,43.0,?,0
Cc1ccc(Oc2cc(-n3nc(C)cc3C)ncn2)cc1,0,0,0,-,48,0
C[C@@H](NC(=O)C[C@H]1CC[C@@H]2[C@H](COC[C@H](O)CN2C(=O)Nc2cc(Cl)cc(Cl)c2)O1)c1ccccc1,-,-,-,-,0,-
COC(=O)c1cn[nH]c1NC(=S)Nc1ccc(C)cc1Cl,0,0,4.2,-,0,0
O=C(Cc1c[nH]c2ccccc12)OCC(=O)c1ccccc1,0,0,0,-,0,1.2
C[C@H](CO)N1C[C@H](C)[C@@H](CN(C)C(=O)NC2CCCCC2)Oc2c(NC(=O)c3cnccn3)cccc2C1=O,-,-,-,-,0,-
C[C@H]1CCCCO[C@@H](CN(C)C(=O)Nc2ccc3c(c2)OCO3)[C@@H](C)CN([C@@H](C)CO)C(=O)c2cc(NS(=O)(=O)c3ccccc3)ccc2O1,-,-,-,-,0,-
O=C(NCC[C@@H]1CC[C@@H](NC(=O)c2cccnc2)[C@@H](CO)O1)Nc1ccc(Cl)cc1,-,-,-,-,0,-
O=C(NCc1ccccc1CN1CCCC1)C1CCN(C(=O)c2ccc(F)cc2)CC1,0,0,3.8,0,0,0
SMILES,hcDAF-12 act,hgDAF12 agonist,DAX1 inh,Wnt act,esBAF inh,ssDAF-12 act
CCCC#Cc1cnc2c(c1)C(=O)N([C@H](C)CO)C[C@H](C)[C@H](CN(C)Cc1ccc(C(=O)O)cc1)O2,-,-,-,-,0,-
COc1ccc(-c2nnc(-c3ccc(C)cc3)o2)cc1,0,0,0,35.4,0,0
Cc1nc2sc(-c3ccccc3)cc2c(=O)n1/N=C/N(C)C,0,10.6,0,0,?,0.9
COc1ccc2c(CN3CCCCCCC3)cc(=O)oc2c1,0,0,0,0,48,0
COCC#Cc1ccc2c(c1)O[C@H](CN(C)S(C)(=O)=O)[C@H](C)CN([C@@H](C)CO)S2(=O)=O,-,-,-,-,0,-
Cc1ccc(C)c(C(=O)CSc2nnnn2C(C)C)c1,0,0,0,-,51.4,0
C[C@@H]1CN([C@H](C)CO)C(=O)c2cc(-c3ccccc3)cnc2O[C@@H]1CN(C)Cc1ccccn1,-,-,-,-,0,-
CCOC(=O)Nc1cccc(C(=O)O)c1,0,0,0,-,0,0
COc1ccc(Nc2nc(-c3ccc(OC)cc3)cs2)cc1,0,12,0,0,-,0
Cc1nc2sc(-c3ccccc3)cc2c(=O)n1-n1cccc1,0,11.4,0,-,48.1,0
CS(=O)(=O)N1CCN(c2ccc(NC(=O)c3ccccc3)cc2)CC1,0,0,0,0,-,0
Cc1sc2ncnc(N=Nc3c(O)[nH]c4ccccc34)c2c1C,0,0,0,0,52,0
